High-throughput results deposited in PubChem by National Center for Advancing Translational Sciences (NCATS).
Hits are enriched below; roughly 6.2% of the tested compounds scored in any of these assays.
Gal4-VP16 FLuc: counter-screen for ROR gamma inhibitors: Gal4-VP16 reporter; 3.5% of 310,000 active; Drosophila S2 Gal4-VP16 UAS-luciferase, luminescence, 20 h; Potency, µM (doses to about 53.6 µM), without a hit: top-dose activity, negative = inhibition, hits mostly inhibitors;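 further: Gal4-VP16 expression switched on by copper sulfate through the metallothionein promoter; nearly all actives have a fitted effect of over 50% in size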
RORg inh: blocks mouse ROR gamma transcriptional activity; P51450; Drosophila S2 Gal4-RORgamma UAS-luciferase reporter, 20 h; Potency, µM (series often up to 53.6 µM), for the others: at the top dose activity change, negative = inhibition, hits mostly inhibitors; 5.4% of 310,000 active; further: nearly all actives have a fitted effect of over 60% in size
Target sequence (P51450 whole entry, looked up, the tested form may be a part): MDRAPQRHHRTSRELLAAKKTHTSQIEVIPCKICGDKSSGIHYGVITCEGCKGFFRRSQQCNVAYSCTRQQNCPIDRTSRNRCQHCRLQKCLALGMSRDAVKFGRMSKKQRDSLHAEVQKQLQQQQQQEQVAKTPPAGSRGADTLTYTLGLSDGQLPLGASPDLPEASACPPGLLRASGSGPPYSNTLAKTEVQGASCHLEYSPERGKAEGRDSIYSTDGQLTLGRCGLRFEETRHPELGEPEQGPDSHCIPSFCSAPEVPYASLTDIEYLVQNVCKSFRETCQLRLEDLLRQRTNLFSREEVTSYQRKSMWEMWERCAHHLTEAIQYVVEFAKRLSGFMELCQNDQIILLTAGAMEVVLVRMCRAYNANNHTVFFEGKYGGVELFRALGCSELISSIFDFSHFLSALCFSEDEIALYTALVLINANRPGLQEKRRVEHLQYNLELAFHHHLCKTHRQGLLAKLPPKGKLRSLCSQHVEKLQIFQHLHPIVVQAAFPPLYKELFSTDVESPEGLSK
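Luminescence from a UAS-regulated Photinus luciferase reporter in stably transfected Drosophila Schneider cells is measured; decreased signal marks ROR gamma inhibition. Fusion expression is induced by 700 uM copper sulfate for 20 hr.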
Luc counter: Kinase-Glo luciferase inhibition (counter-screen) | Kinase-Glo luciferase, ATP luminescence, 8 min | Potency, µM (titrated, usually from 38.3 µM), inactives show top-dose activity change, negative = inhibition, hits mostly inhibitors | 0.28% of 200,000 active; further: nearly all actives have a fitted effect of over 60% in size
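Light output from Kinase-Glo luciferase with luciferin and 10 uM ATP in 50 mM imidazole pH 7.2, KCl, MgCl2, Tween 20, BSA; compound pin-delivered, 8-min ambient incubation, then luminescence read.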
An asterisk follows results filed as active; [ ] = dose if it differs, or a comment. The call rests on the fitted dose curve; in most records, active means well fitted curve in the direction sought with a large enough effect; inconclusive means small, poorly fitted or top-dose-only effect, or another doubt; inactive means no such curve, though single readings can be large; an effect the other way counts as inactive or inconclusive. On the % scale 0 is the no-effect control and ±100 the full control effect; potency means the concentration at half of the fitted maximal effect.

For COc1ccc2nc(NC(C)=O)sc2c1 the results were Gal4-VP16 FLuc -1%, RORg inh 2% and Luc counter -9%.
For COc1ccccc1/C=C1\SC(=O)N(CCC(=O)NCCCn2ccnc2)C1=O the results were Gal4-VP16 FLuc 0% and RORg inh -42%.
Screening Cc1ccc(-c2nc(=S)c3c(n2Cc2ccco2)CC(C)(C)OC3)cc1 returned Gal4-VP16 FLuc 16µM*, RORg inh 2.8µM* and Luc counter -4%.
`O=C(COc1cccc2cccnc12)N/N=C/c1ccccc1O` gave Gal4-VP16 FLuc -5% and RORg inh inconclusive.
`CCn1c(CC(=O)Nc2ccccc2C)nnc1SCC(=O)NC1CCCC1` gave Gal4-VP16 FLuc -8% and RORg inh -22%.
`OCC1OC(O)C(O)C(O)C1O` (stereo unspecified) gave Gal4-VP16 FLuc -4%, RORg inh 9% and Luc counter -1%[39.9 µM].
For Cc1ccccc1Cn1c(=O)n(CC2CCC(C(=O)NCCc3ccccc3)CC2)c(=O)c2ccccc21 (stereo unspecified) the results were Gal4-VP16 FLuc 18%, RORg inh inconclusive and Luc counter 5%.
`Oc1ccc(-c2n[nH]c(=S)n2Cc2ccco2)cc1` gave Gal4-VP16 FLuc -1%, RORg inh -44% and Luc counter -2%.
Screening O=C/C(=C\Nc1ccc(S(=O)(=O)CCO)cc1)c1nc2cc(Cl)ccc2o1 returned Gal4-VP16 FLuc -15%, RORg inh 8.9µM* and Luc counter 2%.
Screening c1cc(CSc2ncnc3nc[nH]c23)ccn1 returned Luc counter -5%[7.66 µM].
Screening Cc1cccc(C)c1Nc1c(-c2ccccn2)nc2ccccn12 returned Gal4-VP16 FLuc -9%, RORg inh 11µM* and Luc counter -1%.
Screening COc1ccc(/C=N/n2cnc3c([nH]c4ccc(F)cc43)c2=O)cc1CN1CCCC1 returned Gal4-VP16 FLuc 11µM* and RORg inh -80%.
`Cc1ccccc1N1CCN(C2CCCN(C(=O)c3cc[n+]([O-])cc3)C2)CC1` (stereo unspecified) gave Gal4-VP16 FLuc 4% and RORg inh -11%.
For Cn1cc(/C=C2/SC(=O)N(c3ccccc3)C2=O)c2ccccc21 the results were Gal4-VP16 FLuc -3%, RORg inh 5% and Luc counter 1%.
Screening COc1ccc(OC)c(C2=C/C(=C/c3ccccn3)C(=O)O2)c1 returned Gal4-VP16 FLuc -11%[10 µM], RORg inh -20% and Luc counter 1%.
Screening Cc1ccc(S(=O)(=O)N(CC(=O)O)Cc2cccc(C)c2)cc1 returned Luc counter -1%.
For Cc1cccc(NC(=S)N2CCN(S(=O)(=O)c3cccc(F)c3)CC2)c1 the results were Gal4-VP16 FLuc 1%, RORg inh 11µM* and Luc counter 1%.
Cc1cc(=O)[nH]c(N/N=C/c2ccc(-c3ccc(F)cc3)o2)n1 was read as Gal4-VP16 FLuc -4% and RORg inh -45%.
O=[N+]([O-])c1ccc(Sc2ccccc2)nc1 was read as Gal4-VP16 FLuc 1%, RORg inh 1% and Luc counter -1%.
Screening CN1CCN(c2nc(-c3ccc(Cl)cc3)cc(=O)[nH]2)CC1 returned Gal4-VP16 FLuc -18% and RORg inh -21%.
Screening Cc1ccc(-c2[nH]n3c(=O)c4c(nc3c2C)CCCC4)cc1 returned Gal4-VP16 FLuc -12%, RORg inh -1% and Luc counter -7%.
`Cc1cccc(NC(=S)NCCN2CCOCC2)c1C` gave Gal4-VP16 FLuc 1%, RORg inh inconclusive and Luc counter 0%.
CC(C)c1nnc(NC(=O)CCc2ccccc2)s1 was read as Gal4-VP16 FLuc 1% and RORg inh -3%.
For CC(C)(C)c1ccc(OCC(=O)NNC(=S)NC(=O)c2ccccc2[N+](=O)[O-])c(Br)c1 the results were Gal4-VP16 FLuc 16µM* and RORg inh 11µM*.
Screening CCC1CCC(C(=O)NNC(=O)OC)CC1 (stereo unspecified) returned Gal4-VP16 FLuc -13%, RORg inh 3% and Luc counter 1%.
`CC1OC(n2cc(F)c(=O)[nH]c2=O)C(O)C1O` (stereo unspecified) gave Gal4-VP16 FLuc -1%, RORg inh -20% and Luc counter 1%.
For O=C(N/N=C/c1ccc(-c2ccccc2[N+](=O)[O-])o1)c1cncc(Br)c1 the results were Gal4-VP16 FLuc 5µM*, RORg inh 6.3µM* and Luc counter 2%.
For CCOCCOC(=O)C1=C(C)N(C)C(=O)NC1c1ccccc1Cl (stereo unspecified) the results were Gal4-VP16 FLuc 2%, RORg inh -15% and Luc counter -3%.
Screening CCn1c(SC)nnc1C1CCCN(CC(=O)Nc2ccccc2N2CCOCC2)C1 (stereo unspecified) returned Gal4-VP16 FLuc -4% and RORg inh 29%.
`S=c1[nH]ccn1-c1c(Cl)cccc1Cl` gave Gal4-VP16 FLuc -1% and RORg inh -43%.
`COc1ccc(Cl)cc1S(=O)(=O)Nc1noc2ccccc12` gave Gal4-VP16 FLuc -1% and RORg inh -26%.
CC(=O)Nc1cc(-c2ccc(F)cc2)[nH]n1 was read as Gal4-VP16 FLuc -15%, RORg inh 13% and Luc counter -6%.
Screening CCc1ccc(/C=C2\SC(=S)N(CCCC(=O)Nc3nccs3)C2=O)cc1 returned Gal4-VP16 FLuc -12%, RORg inh 0.56µM* and Luc counter -1%.
Screening C=CCn1c(SC)nnc1C1COc2ccccc2O1 (stereo unspecified) returned Gal4-VP16 FLuc 23%, RORg inh 24% and Luc counter -1%.
For CCOC(=O)N1CCN(C(=S)NC(=O)C23CC4CC(CC(C4)C2)C3)CC1 the results were Gal4-VP16 FLuc inconclusive, RORg inh 3.5µM* and Luc counter 0%.
Screening Oc1ccc(-c2n[nH]c(=S)n2-c2ccc3c(c2)OCCO3)c(O)c1 returned Gal4-VP16 FLuc 11%, RORg inh inconclusive and Luc counter 2%.
For Cc1cc(C)c(S(=O)(=O)NCC23C=CC(O2)C2C(=O)N(c4ccccc4)C(=O)C23)c(C)c1 (stereo unspecified) the results were Gal4-VP16 FLuc inconclusive, RORg inh 16µM* and Luc counter -3%.
Screening COC(=O)Cc1ccc(NC(=S)N2CCN(C)CC2)cc1 returned Gal4-VP16 FLuc -6%[10 µM], RORg inh inconclusive and Luc counter -2%.
Cc1ccccc1C(=O)NC(=S)Nc1ccccc1[N+](=O)[O-] was read as Gal4-VP16 FLuc inconclusive, RORg inh 6.3µM* and Luc counter 2%.
For CC(C)(C)OC(=O)NCCC(=O)N/N=C/c1cccc2cccnc12 the results were Gal4-VP16 FLuc -5% and RORg inh inconclusive.
Screening FC(F)Oc1cccc(NC(=S)N2CCN(c3ccccn3)CC2)c1 returned Gal4-VP16 FLuc -7%, RORg inh 7.1µM* and Luc counter -1%.
O=C(CC(=O)N/N=C/c1ccc(F)cc1)N/N=C/c1ccc(F)cc1 was read as Gal4-VP16 FLuc 2% and RORg inh 44%.
Screening c1cncc(CNc2nc(-c3ccoc3)nc3ccccc23)c1 returned Gal4-VP16 FLuc 6%, RORg inh 4% and Luc counter -3%.
